High-throughput results as filed in PubChem.
IL-1B inflam inh = blocks inflammasome-driven IL-1 beta release; THP-1 LPS/ATP IL-1B secretion, AlphaLISA, 16 h; hits give low values; activity change, % at 57.5 µM; 4.7% of 360,000 active; in the data active means activity change below about -50%; inconclusive means mostly about -30% to -49%
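Secreted IL-1B measured by AlphaLISA bead assay after 16 h compound exposure of THP-1 cells; compounds (final up to 57.5 uM) added 1 h before LPS (250 ng/mL) and ATP (1.25 mM) stimulation; lower signal means less secretion.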
USP2a block = inhibitors of human ubiquitin-specific protease USP2a | USP2 core, Ub-CHOP2 coupled fluorogenic reporter, 485/531 | Potency, µM (series often up to 38.3 µM), actives largely listed as inhibitors | 0.01% of 330,000 active | AID 463254
Target sequence (O75604 whole entry, looked up): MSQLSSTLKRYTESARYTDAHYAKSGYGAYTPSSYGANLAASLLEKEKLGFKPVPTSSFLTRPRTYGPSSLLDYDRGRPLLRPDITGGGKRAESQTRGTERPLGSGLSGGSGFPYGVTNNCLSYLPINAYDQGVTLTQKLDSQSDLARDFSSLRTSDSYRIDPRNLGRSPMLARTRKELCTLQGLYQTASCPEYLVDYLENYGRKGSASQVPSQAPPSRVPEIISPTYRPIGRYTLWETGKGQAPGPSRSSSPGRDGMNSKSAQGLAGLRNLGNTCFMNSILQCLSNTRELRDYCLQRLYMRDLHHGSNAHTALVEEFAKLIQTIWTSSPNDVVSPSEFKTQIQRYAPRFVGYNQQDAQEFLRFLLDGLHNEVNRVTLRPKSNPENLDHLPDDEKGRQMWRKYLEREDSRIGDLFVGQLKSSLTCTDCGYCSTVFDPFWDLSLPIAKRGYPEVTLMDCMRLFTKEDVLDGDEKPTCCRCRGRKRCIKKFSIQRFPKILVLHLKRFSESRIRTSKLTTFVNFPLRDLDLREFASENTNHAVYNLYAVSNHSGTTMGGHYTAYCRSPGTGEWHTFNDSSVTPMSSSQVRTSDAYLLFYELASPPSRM
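USP2 core (10nM final) preincubated 30min RT with compound in 20mM Tris-HCl pH 8.0, 2mM CaCl2, 2mM beta-mercaptoethanol, 0.05% CHAPS; 25nM Ub-CHOP2 plus 25nM reporter substrate added, fluorescence (Ex485/Em531) read after 60min.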
ATXN2 expr inh = inhibitors of ATXN2 expression | HEK-293 ATXN2-luciferase reporter, luminescence, 24 h | Potency, µM (titrated, usually from 57 µM), usual class: inhibitors | 0.72% of 360,000 active; further: nearly all actives have a fitted effect of over 55% in size
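ATXN2-luciferase reporter cells (luciferase flanked by upstream and downstream ATXN2 gene portions) were treated 24 h at 37 °C with compounds at up to 57 uM. SteadyGlo luminescence gave expression; GF-AFC fluorescence gave viability.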
USP1 inh = USP1/UAF1 (human) deubiquitinase inhibition; O94782; recombinant USP1/UAF1, Ub-Rhodamine cleavage fluorescence; Potency, µM (doses to about 57.1 µM), actives largely listed as inhibitors; 0.23% of 390,000 active; AID 743255; further: nearly all actives have a fitted effect of over 60% in size
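In this screen, compounds sit with the deubiquitinase complex (1nM) for 15 min at room temperature before Ub-Rho is added at 150nM final. Fluorescence rise is then followed for 6 reads every 60 seconds.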
ATXN viability = cell viability loss in ATXN counter-screen | S2 cells (HEK-293 line with an ATXN2-luciferase reporter) viability, CellTiter-Fluor protease fluorescence, 24 h | Potency, µM (doses to about 56.7 µM), hits mostly cytotoxic | 0.49% of 400,000 active; further: nearly all actives have a fitted effect of over 40% in size
Of the large screens only hits and unclear results are named; the others gave an inactive call. Hits are enriched below; roughly 4.8% of the tested compounds scored in any of these assays. Unless noted, the call rests on the fitted dose curve; in most records, active means well fitted curve in the direction sought with a large enough effect; inconclusive means small, poorly fitted or top-dose-only effect, or another doubt; inactive means no such curve, though single readings can be large; an effect the other way counts as inactive or inconclusive.

COc1ccc(-c2c(C#N)c(SCC(=O)Nc3cccc(Cl)c3)nc(C)c2C(=O)Nc2ccccc2)cc1OC	none (no result: IL-1B inflam inh, USP2a block)
CN1CCc2cc3c(c4c2[C@H]1[C@H](O)c1ccccc1-4)OCO3	IL-1B inflam inh -62.0, ATXN2 expr inh inconclusive, USP1 inh inconclusive, ATXN viability inconclusive
CC(C)[C@@H]1O[C@H](CCc2ccccc2)CC2=C1C(=O)OC(C)(C)O2	none (no result: USP2a block, USP1 inh)
COc1ccc2nc(C)cc(SCC(=O)N/N=C/c3cccc4ccccc34)c2c1	IL-1B inflam inh -56, ATXN2 expr inh inconclusive (no result: ATXN viability)
COc1cc(CNCCc2ccccc2)cc(Cl)c1OCc1ccccc1	IL-1B inflam inh -104, ATXN2 expr inh inconclusive, ATXN viability inconclusive
O=C(CCCN1C(=O)/C(=C/c2ccccc2Cl)SC1=S)Nc1ccccn1	IL-1B inflam inh -81, ATXN2 expr inh 17µM
COc1cccc(OCc2nc3ccccc3n2Cc2ccccc2)c1	none (no result: IL-1B inflam inh, USP2a block)
Nc1nc(O)c(N=Nc2ccc(S(N)(=O)=O)cc2)c(=O)[nH]1	ATXN viability inconclusive
COc1cc(CNC(=O)c2ccc3nc(Cc4ccccc4)oc3c2)cc(OC)c1OC	ATXN2 expr inh inconclusive, ATXN viability inconclusive (no result: IL-1B inflam inh, USP2a block)
COCCN(C(=O)Cc1cccs1)C(C(=O)NCc1ccc(OC)cc1)c1ccc(C(C)C)cc1 (stereo not given)	ATXN2 expr inh inconclusive (no result: ATXN viability)
Oc1ccccc1/C=N/Nc1cc(N2CCCC2)nc(N2CCCC2)n1	IL-1B inflam inh -103.2, USP1 inh 25.1µM, ATXN viability inconclusive
CCN(CC)C(=O)C1=C(C)N(CCC2=CCCCC2)C(=O)C(CC(=O)NC(c2ccccc2)c2ccccc2)C1 (stereo not given)	ATXN2 expr inh inconclusive, ATXN viability inconclusive (no result: USP2a block)
Cc1ccc(-c2ccc(/C=C/C(=O)c3ccccc3)o2)cc1	IL-1B inflam inh -79
O=C(CSC1=NC2(CCCCCC2)N=C1c1ccccc1)Nc1ccc2c(c1)OCCO2	IL-1B inflam inh -75.3, ATXN viability inconclusive
CCCC[C@]12Cc3ccccc3C(O1)c1c(c3ccccc3oc1=O)O2	none (no result: IL-1B inflam inh, ATXN2 expr inh, USP1 inh, ATXN viability)
Cc1ccc(S(=O)(=O)N2CCN(c3ccnc4cc(Cl)ccc34)CC2)cc1	IL-1B inflam inh -80.8, USP1 inh inconclusive
CCc1ccc(-n2c3nc(=O)[nH]c(=O)c-3cc3c(C)nn(-c4ccccc4)c32)cc1	none (no result: IL-1B inflam inh, USP2a block)
O=C1S/C(=C\C=C\c2ccco2)C(=O)N1c1ccccc1	IL-1B inflam inh -78.1
COC(=O)c1c(NC(=O)COC(=O)c2ccc(O)cc2)sc2c1CCCCC2	IL-1B inflam inh -79, ATXN2 expr inh inconclusive, ATXN viability inconclusive
CC(=O)N1C(C(=O)O)Cc2c([nH]c3ccccc23)C1C (stereo not given)	none
CC(C)C(=O)N1CCN(c2ccc([N+](=O)[O-])c(NC(C)c3ccccc3)c2)CC1 (stereo not given)	IL-1B inflam inh -64
Cc1cccc(N(CC(=O)NCc2ccco2)S(=O)(=O)c2ccccc2)c1	none (no result: USP2a block, ATXN2 expr inh)
Cc1cccc(NC(=O)CC2C(=O)NCCN2C(=S)Nc2ccccc2)c1 (stereo not given)	IL-1B inflam inh -61.1
CCC(C)c1ccccc1NC(=O)CN(C)CCOc1ccc(Cl)cc1 (stereo not given)	IL-1B inflam inh -77.5
CC(NCC(O)COc1ccc(Br)cc1)c1ccccc1 (stereo not given)	IL-1B inflam inh inconclusive, ATXN2 expr inh inconclusive
Cc1cc(C)c2nc(Nc3nc(-c4ccccc4)cc(=O)[nH]3)nc(C)c2c1	IL-1B inflam inh inconclusive
COC(=O)N1C(=O)[C@](c2ccccc2)(C(C)C)N1C(=O)OC	IL-1B inflam inh -91.9, ATXN viability inconclusive
Cc1ccc2[nH]c3c(N4CCN(Cc5ccc6c(c5)OCO6)CC4)ncnc3c2c1	none (no result: IL-1B inflam inh, ATXN2 expr inh, USP1 inh, ATXN viability)
O=C(CCCCCCC(=O)Nc1ccc([C@H]2O[C@@H](CSc3nc(-c4ccccc4)c(-c4ccccc4)o3)C[C@@H](c3ccc(CO)cc3)O2)cc1)NO	none (no result: IL-1B inflam inh, USP2a block, USP1 inh, ATXN viability)
O=S(=O)(N(Cc1ccccc1)[C@@H](CO)Cc1ccccc1)N(Cc1ccccc1)[C@@H](CO)Cc1ccccc1	ATXN viability inconclusive
COCOCCn1cc(CN2CCS(=O)(=O)N(Cc3ccc(-c4ccc(Cl)c(Cl)c4)cc3)C(C)C2=O)nn1 (stereo not given)	ATXN2 expr inh 28.2µM (no result: USP2a block, ATXN viability)
Cc1nn(-c2ccccc2)c(C)c1[N+](=O)[O-]	none
N#Cc1c(N2CCN(C(=O)c3ccccc3Cl)CC2)nc(-c2ccccc2)c2c1CCCC2	IL-1B inflam inh -58
COc1ccc(C(=O)C2CCCN(Cc3c[nH]c4ccccc34)C2)c(OC)c1 (stereo not given)	IL-1B inflam inh inconclusive
O=[N+]([O-])c1ccc(-c2nc(Nc3cccc(O)c3)c3ccccc3n2)cc1	IL-1B inflam inh -69.9 (no result: ATXN2 expr inh, ATXN viability)
O=C(Nc1nc2ccc(F)cc2s1)c1ccc([N+](=O)[O-])o1	IL-1B inflam inh -100.7, ATXN viability inconclusive (no result: USP2a block, ATXN2 expr inh)
Cc1ccccc1CNC(=O)COc1ccccc1	none
Oc1oc(-c2ccccc2)nc1C=Nc1ccccc1	IL-1B inflam inh -54.8
Cc1cc(S(=O)(=O)N2CCN(c3ccc(F)cc3)CC2)ccc1-n1cnnn1	none
C=C(C(=O)c1ccccc1)C(CC(=O)c1ccccc1)c1ccccc1 (stereo not given)	IL-1B inflam inh -95.0, ATXN2 expr inh 25.1µM, ATXN viability inconclusive
O=C(NCC1CCN(Cc2ccccc2F)CC1)Nc1cccc(Br)c1	IL-1B inflam inh -84
COc1ccc(CNCc2ccc3ccccc3c2)c(OC)c1	IL-1B inflam inh -68 (no result: ATXN2 expr inh)
Cn1c(-c2ccccc2)cnc1SCC(=O)N1CCCc2ccccc21	IL-1B inflam inh inconclusive
CCn1c(-c2ccccc2F)nc2cc(C(=O)N3CCCC(CO)C3)cc(NC(C)=O)c21 (stereo not given)	none (no result: IL-1B inflam inh, USP2a block, ATXN2 expr inh, USP1 inh)
COc1ccccc1-c1cn[nH]c1-c1ccc(OCc2ccc([N+](=O)[O-])cc2)cc1O	none
Cc1cnc(-n2ncc(C(=O)NCCCc3ccncc3)c2C)nc1-c1ccc(F)cc1	none (no result: IL-1B inflam inh, USP2a block, ATXN2 expr inh, USP1 inh)
COc1cc2sc3cc(NCc4ccc5c(c4)OCO5)ccc3c(=O)c2cc1OC	none
COc1ccc(CCn2c(=N)c(C(=O)N3CCN(C)CC3)cc3c(=O)n4ccccc4nc32)cc1	IL-1B inflam inh -54
O=C(NCC1CCC2(CCN(Cc3cccn3-c3ccc(Cl)cn3)CC2)O1)c1ccccc1 (stereo not given)	none (no result: IL-1B inflam inh, USP2a block, ATXN2 expr inh, USP1 inh)
Cc1ccccc1C(=O)Nc1cc(S(=O)(=O)N2CCCCC2)ccc1N1CCN(C)CC1	none
Cc1ccccc1C(C(=O)NC1CCCC1)N(C(=O)Cn1cnc2ccccc21)c1cccc(F)c1 (stereo not given)	none (no result: IL-1B inflam inh, USP2a block, USP1 inh, ATXN viability)
N#CC1=C(N)Oc2cc(N)ccc2C1c1cccnc1 (stereo not given)	none
O=C(CCN1C(=O)/C(=C/c2ccccc2Cl)SC1=S)Nc1ccccn1	none (no result: ATXN2 expr inh)
CC(C)C[C@H](CO)N(Cc1ccccc1)S(=O)(=O)N(Cc1ccccc1)[C@@H](CO)CC(C)C	IL-1B inflam inh -87.1, ATXN2 expr inh inconclusive, ATXN viability inconclusive
C=CCN=C1N[C@@H](c2ccc(Br)cc2)C(C(=O)OC)=C(C)N1Cc1ccccc1	none (no result: IL-1B inflam inh, ATXN2 expr inh, USP1 inh, ATXN viability)
CCN(CC)C(=O)Oc1ccc2oc(=O)cc(-c3cc4cccc(OC)c4o3)c2c1	IL-1B inflam inh -65, USP1 inh inconclusive
CC[C@]1(c2ccccc2)C(=O)N(C(=O)OC)N1C(=O)OC	IL-1B inflam inh -80.8
Cc1cc(C)c(C(=O)COC(=O)c2cc([N+](=O)[O-])ccc2N2CCOCC2)cc1C	none
Cc1ccccc1C(C(=O)NC1CCCCC1)N(C(=O)CNc1ccc(C#N)cc1)c1cccc(F)c1 (stereo not given)	none (no result: IL-1B inflam inh, USP2a block, USP1 inh, ATXN viability)
